CYP2C9 act: increases human cytochrome P450 2C9 activity. 96,000 tested, 1.4% active. recombinant CYP2C9, luciferin-H conversion, luminescence; active compounds read high; factor 1 = untreated enzyme, 0 = blocked. activation factor at 5 µM. P11712;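 active = activation factor of 2 or more for CYP2C9 at a 5 µM dose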;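 also: 0 = sulfaphenazole-blocked wells and 1 = vehicle-only wells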
CYP2C19 inh: blocks human cytochrome P450 2C19. P33261. CYP2C19 Supersomes, luciferin-H EGE luminescence, 30 min. inhibition, % at 5 µM. 96,000 tested, 21% active. AID 778;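 active = CYP2C19 inhibition above a set limit at 5 µM in the primary screen, cut at about 50% in these data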;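 also: plate controls were negative control wells for no effect and 2.5 mM tranylcypromine positive control for full effect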
Target sequence (P33261 whole entry, looked up): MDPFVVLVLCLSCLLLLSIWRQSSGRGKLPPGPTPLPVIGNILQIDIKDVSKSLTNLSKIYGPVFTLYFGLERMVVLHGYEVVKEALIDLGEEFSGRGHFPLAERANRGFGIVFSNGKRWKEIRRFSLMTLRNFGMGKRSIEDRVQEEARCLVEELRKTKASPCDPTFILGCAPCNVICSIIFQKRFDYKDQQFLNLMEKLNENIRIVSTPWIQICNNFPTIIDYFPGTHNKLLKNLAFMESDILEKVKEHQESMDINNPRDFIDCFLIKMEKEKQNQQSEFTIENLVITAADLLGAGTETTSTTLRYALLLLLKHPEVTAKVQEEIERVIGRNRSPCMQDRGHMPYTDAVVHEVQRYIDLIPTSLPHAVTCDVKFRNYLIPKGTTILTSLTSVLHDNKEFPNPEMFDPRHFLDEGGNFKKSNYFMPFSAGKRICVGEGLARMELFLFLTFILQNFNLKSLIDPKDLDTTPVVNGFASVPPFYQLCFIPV
CYP2C19 activ: activators of human cytochrome P450 2C19. recombinant CYP2C19, luciferin-H EGE luminescence; active compounds read high; 0 = fully inhibited enzyme, 1 = untreated enzyme. 96,000 tested, under 10 active. activation factor at 5 µM;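 active = activation factor of at least 2 at 5 µM in the primary screen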;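 also: 0 = wells with 2.5 mM tranylcypromine and 1 = vehicle-only wells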
Measles CPE: protection of cells from measles virus; Measles virus-infected cells, CPE protection, absorbance; protection (pct of control), % at 4 µM; 140,000 tested, 1.5% active; in the data active = protection mostly above about 24%, no sharp cut-off; inactive = mostly below about 26%
CYP2C9 inhib: inhibitors of human CYP2C9 | P11712 | CYP2C9 Supersomes, luciferin-H conversion, luminescence | inhibition, % at 5 µM | 96,000 tested, 20% active | AID 777;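 active = blocking of liver enzyme CYP2C9 beyond about 50% at 5 µM, limit read from the data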
Starred values were filed as active, the others as inactive; x = not tested or not shown. Shown are actives, neighbours in structure and some others; about 22% of the full set was active somewhere.

SMILES | CYP2C9 act | CYP2C19 inh | CYP2C19 activ | Measles CPE | CYP2C9 inhib
Cc1ccc(C(=O)CSc2nc(C)cc(C)c2C(N)=O)cc1 | 0.4 | 76.6* | 0.2 | 1.4 | 60.4*
COC(=O)c1c(-c2cccc3ccccc23)csc1NC(=O)Cc1ccc(OC)c(OC)c1 | 0.1 | 62.2* | 0.4 | 7.7 | 87.3*
COc1ccc(-c2cc(C(=O)N(C)Cc3ccccc3)no2)cc1OC | 0.5 | 21.2 | 0.8 | 3.8 | 50.3*
Cc1cc(OCC(=O)N2CCOCC2)c(C(C)C)cc1Cl | 0.9 | 79.8* | 0.2 | 0.9 | 14.4
Cc1ccc(S(=O)(=O)N2CCN(S(=O)(=O)N3CCOCC3)CC2)cc1C | 1.1 | 50.1* | 0.5 | 3.6 | -6.5
CCOC(=O)C1=NN(c2cccc(C)c2)C2(S1)SC(C(C)=O)=C(C)N2c1ccccc1 (centres undefined) | 0.2 | 46.7 | 0.5 | 20.9 | 80.1*
O=C1/C(=C/c2cccnc2)Oc2cc(OS(=O)(=O)c3ccccc3)ccc21 | 0.4 | 34.8 | 0.7 | 13.7 | 56.5*
CN(C)c1ccc(/C=N/NC(=O)CN2CCN(c3ccc(F)cc3)CC2)cc1 | x | x | x | 4.0 | x
CCOC(=O)c1c(C)sc2c1N(C(=O)CN(CC)CC)c1cc(Cl)ccc1S2 | 0.3 | 70.2* | 0.3 | 9.3 | 70.4*
O=C1c2ccccc2C(=O)N1Cc1nc2ccccc2o1 | 1.2 | 64.3* | 0.4 | 10.1 | -16.1
Cc1ccc(S(=O)(=O)Nc2ccc(C(=O)Nc3cc(C)on3)cc2)cc1 | x | x | x | 15.4 | x
O=C(Cc1cccs1)OCC(=O)c1ccco1 | 0.9 | 25.9 | 0.7 | 25.4 | 7.5
Cc1nn(CC(=O)NCc2cccc3ccccc23)c(=O)c2ccccc12 | 2.2* | -1.0 | 1 | 11.7 | -115.4
O=C(N/N=C\c1ccc(Sc2ccccn2)o1)c1cccc(Br)c1 | 0.2 | 83.9* | 0.2 | 18.1 | 82.1*
Cc1ccc(/C=C/c2nc3ccccc3c(=O)n2CCc2ccccc2)cc1 | x | x | x | 61.5* | x
O=C(CSc1ncnc2c1cnn2-c1ccc(Cl)cc1)NCc1ccc2c(c1)OCO2 | x | x | x | 3.3 | x
C=C(Cl)COC(=O)[C@H]1C2C=CC(C2)C1C(=O)O (some centres undefined) | 0.9 | -3.4 | 1 | 20.0 | 12.6
COc1cc(/C=C/C(=O)N2CCN(CC(O)COc3ccccc3)CC2)cc(OC)c1OC (centres undefined) | 1.1 | 1.9 | 1 | 13.7 | -10.9
Cn1nnnc1SCc1nc2ccccc2s1 | 1.2 | 64.2* | 0.4 | 10.4 | -20.4
Cc1cc(C(=O)NC(C)c2ccncc2)no1 (centres undefined) | 0.6 | 29.3 | 0.7 | 3.8 | 44.5
O=C(NCCN1CCOCC1)c1cc2sccc2n1Cc1ccc(Cl)cc1 | 0.3 | 69.8* | 0.3 | 3.3 | 68.7*
CCN(CC)CCNC(=O)CCCNC(=O)Cn1cnc2sc(C)c(C)c2c1=O | 1.1 | -18.1 | 1.2 | 32.1 | -5.3
COc1ccc(-c2cc(C(=O)Nc3c(C)nn(Cc4ccccc4)c3C)no2)cc1 | 0.9 | 26.3 | 0.7 | 6.0 | 13.0
COc1cc2[nH]c(=O)n(CCCCCC(=O)N3CCN(c4ccccc4)CC3)c(=O)c2cc1OC | 0.3 | 78.8* | 0.2 | 36.1 | 70.0*
Cc1cc(NC(=O)C2C3C(=O)N(Cc4ccc(Cl)cc4)C(C(=O)NC4CCCCC4)C34C=CC2(C)O4)no1 (centres undefined) | 1.2 | 2.3 | 1 | 9.3 | -24.3
SMILES | CYP2C9 act | CYP2C19 inh | CYP2C19 activ | Measles CPE | CYP2C9 inhib
O=C(O)c1ccc(Cl)c(NC(=O)C2CCCN2S(=O)(=O)c2cccc3nsnc23)c1 (centres undefined) | 1 | -19.3 | 1.2 | 16.6 | -4.2
CCc1cccc2c(C(=O)COC(=O)c3c(C)noc3C)c[nH]c12 | 0.9 | 11.0 | 0.9 | 7.9 | 6.7
Cc1cc(C)cc(NC(=O)CSc2nc3ccncc3[nH]2)c1 | 0.2 | 63.2* | 0.4 | 3.3 | 75.6*
Cc1ccc(C(=O)N/C(=C\c2cccs2)C(=O)NCCCn2ccnc2)cc1 | x | x | x | 4.7 | x
COC(=O)c1ccc2c(=O)n(CCCCCC(=O)O)c(=S)[nH]c2c1 | x | x | x | 5.6 | x
COc1ccc(-c2cc(C(F)(F)F)nc(SCC(=O)NCc3cccs3)n2)cc1OC | x | x | x | 9.1 | x
COc1cc2c(C#N)c(N3CCN(C)CC3)nc(N)c2c(N)n1 | 0.8 | -7.0 | 1.1 | 4.9 | 22.9
CCC(C(=O)Nc1nccs1)c1ccccc1 (centres undefined) | 0.9 | 68.9* | 0.3 | 9.1 | 9.3
CCC(=O)Nc1ccc(Cl)c(NC(=O)C(C)C)c1 | 1 | -1.1 | 1 | 6.4 | 3.5
O=C(NCCN1C(=O)C2C3C=CC(C3)C2C1=O)Nc1ccccc1 (centres undefined) | 0.8 | 69.6* | 0.3 | 7.2 | 19.1
O=C(CSCC(=O)N1CCCc2ccccc21)Nc1nc(-c2ccccc2)cs1 | x | x | x | 13.7 | x
C=C(C)c1cccc(C(C)(C)NC(=O)NCCCN2CCCC2=O)c1 | 0.9 | 10.6 | 0.9 | 20.5 | 13.3
CC(=O)Nc1ccc(S(=O)(=O)Nc2nc3ccccc3nc2N2CCCCCC2)cc1 | 0.3 | 22.9 | 0.8 | 8.0 | 70.0*
O=C(CSC1=NCCS1)Nc1ccccc1F | 0.5 | 79.1* | 0.2 | 18.5 | 48.5
CCn1c(CNC(=O)Cc2ccc(OC)cc2)nnc1SCC(=O)NC1CCCCC1 | 0.7 | 14.4 | 0.9 | 13.1 | 27.1
Cc1ccc2cc(CN(CC3CCCO3)S(=O)(=O)c3cccc4nsnc34)c(=O)[nH]c2c1 (centres undefined) | 0 | 57.2* | 0.4 | 1.8 | 99.7*
CCn1c(N2CCN(C(=S)NCC(C)C)CC2)nc2ccccc21 | 1.1 | 28.4 | 0.7 | 1.8 | -6.4
COc1ccc(CCNC(=O)COc2ccc(S(=O)(=O)NC(C)C)cc2Cl)cc1OC | 0.1 | 64.9* | 0.4 | 5.5 | 86.0*
CCOc1ccccc1NC(=O)Cc1coc2cc(C)ccc12 | 0.1 | 94.6* | 0.1 | 7.2 | 89.9*
COc1ccccc1-c1c(C(F)(F)F)oc2cc(OCC(=O)Nc3cc(C)ccc3C)ccc2c1=O | x | x | x | 9.2 | x
Cc1ccc(NC(=O)c2cc(-c3cccc(O)c3)on2)cc1C | 2.9* | 19.7 | 0.8 | 16.5 | -187.5
CC1CCCCN1S(=O)(=O)c1ccc(NC(=O)CSc2nnnn2C)cc1 (centres undefined) | 0.7 | 4.1 | 1 | 9.0 | 28.3
COc1cccc2sc(NC(=O)c3ccc(S(=O)(=O)N4CCOCC4)cc3)nc12 | 0.1 | 64.0* | 0.4 | 6.3 | 86.4*
Cc1cc(C)c(C#N)c(N2CCCC2)n1 | 1.3 | 14.2 | 0.9 | 6.4 | -33.8
Cc1[nH]nc2c1C(CCc1ccccc1)C(C#N)=C(N)O2 (centres undefined) | 0.7 | 74.2* | 0.3 | 12.7 | 31.7
COc1ccc(-c2cnc(NCc3cc4c(cc3[N+](=O)[O-])OCO4)n2C)cc1 | x | x | x | 7.6 | x
CCc1nnc(NC(=O)CSc2nnnn2-c2cccc(C(=O)OC)c2)s1 | 0.3 | 33.0 | 0.7 | 1.3 | 67.8*
CCCc1cc(C(=O)NCCc2ccc(OC)c(OC)c2)no1 | 0.3 | 94.0* | 0.1 | 13.3 | 68.5*
O=C1CSc2ccc(C(=O)NCCC3=CCCCC3)cc2N1 | 1.1 | -2.3 | 1 | 4.3 | -5.3
CCN(CC)c1ccc(NC(=O)c2ccco2)cc1 | 0.9 | 31.4 | 0.7 | 4.2 | 6.3

Screens as filed in PubChem BioAssay.
